# NS1 inh – blocks influenza NS1 protein function. Potency, µM (titrated, usually from 46.1 µM). hit rate 0.4% among 270,000; calls by dose curve; also: actives are rising curves; nearly all actives have a fitted effect of over 50% in size
#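 A cell-based growth assay was used: compounds that relieve NS1-induced slow growth of budding yeast raise OD600. Assay medium was yeast nitrogen base with ammonium sulphate and -URA supplement, pH 6.0, with 2% galactose.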
# RE007 growth inh – less growth of the S. pombe RE007 Vpr strain; hit rate 0.21% among 360,000; Potency, µM (doses to about 92.2 µM), usual class: inhibitors; S. pombe RE007 Vpr strain, BacTiter-Glo ATP luminescence, 24 h; AID 651644; active = well fitted falling curve with a large enough effect; inconclusive = small, poorly fitted or top-dose-only effect; inactive = no such curve, though single readings can be large or run the other way; also: nearly all actives have a fitted effect of over 50% in size
#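 Fission yeast strain RE007, carrying one chromosomally integrated HIV-1 vpr copy, was seeded at OD 0.01 in PMG+AL medium with 23 nL pinned compound. After 24 h at 30 °C and 99% humidity, viability was read by BacTiter-Glo luminescence.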
# AMA1 RON2 block – disrupts binding of P. falciparum AMA1 to RON2 | AlphaScreen AMA1-biotinylated RON2 peptide binding | Potency, µM (titrated, usually from 58.2 µM), most hits filed as inhibitors | hit rate 0.2% among 360,000 | AID 720542; also: nearly all actives have a fitted effect of over 45% in size
#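 AMA1 (3D7) with his tag at 25 nM final met compounds first, then biotinylated RON2 peptide at 25 nM; detection used donor plus acceptor beads, 10 µg/mL apiece, read by AlphaScreen after 30 min at room temperature.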
# LmPK inhibitor – inhibitors of Leishmania mexicana pyruvate kinase | Q27686 | purified LmPK, Kinase-Glo ATP luminescence, 1 h | Potency, µM (top dose mostly 57.5 µM), most hits filed as inhibitors | hit rate 0.37% among 290,000 | AID 1721
# Target sequence (Q27686 whole entry, looked up): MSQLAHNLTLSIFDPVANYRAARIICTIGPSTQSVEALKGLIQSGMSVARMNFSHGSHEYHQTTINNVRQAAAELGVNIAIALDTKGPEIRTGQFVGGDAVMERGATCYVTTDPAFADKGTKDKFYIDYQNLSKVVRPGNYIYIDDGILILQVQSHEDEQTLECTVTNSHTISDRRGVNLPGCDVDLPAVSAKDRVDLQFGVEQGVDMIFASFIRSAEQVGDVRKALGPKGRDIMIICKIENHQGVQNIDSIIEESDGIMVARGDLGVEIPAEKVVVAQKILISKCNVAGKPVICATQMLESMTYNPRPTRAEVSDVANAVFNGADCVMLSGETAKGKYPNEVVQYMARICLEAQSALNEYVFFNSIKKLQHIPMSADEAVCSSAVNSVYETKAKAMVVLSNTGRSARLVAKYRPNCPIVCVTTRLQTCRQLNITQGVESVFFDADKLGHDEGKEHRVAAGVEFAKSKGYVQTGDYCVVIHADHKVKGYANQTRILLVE
#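 Purified LmPK (0.1 nM) converted ADP (0.1 mM) to ATP with PEP (0.5 mM) in imidazole buffer pH 7.2 with KCl and MgCl2, 1 h at room temperature. ATP was read by Kinase-Glo luminescence; data normalized to uninhibited and no-enzyme controls.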
# Tb PYK inh – T. brucei pyruvate kinase inhibition; Potency, µM (highest dose often 76.8 µM), hits mostly inhibitors; Q57TT1; hit rate 0.12% among 410,000; TbPYK enzyme, Kinase-Glo Plus ATP luminescence, 45 min; also: nearly all actives have a fitted effect of over 50% in size
#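 Assay buffer: 50 mM TEA pH 7.2, 100 mM KCl, 10 mM MgCl2, 0.05% BSA, 0.01% Tween-20. Pyruvate kinase from T. brucei plus substrate met compound, then ADP (130 uM final). Luminescence was read post 45 min RT.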
# A number is an active result; i = inactive; ? = inconclusive; nt = no result shown; [ ] = remark or other dose. An excerpt weighted towards active compounds, which were near 0.92% of everything screened. Unless noted, calls follow the shape of the dose curve; as a rule, active = well fitted curve in the direction sought with a large enough effect; inconclusive = small, poorly fitted or top-dose-only effect, or another doubt; inactive = no such curve, though single readings can be large; an effect the other way counts as inactive or inconclusive.
SMILES,NS1 inh,RE007 growth inh,AMA1 RON2 block,LmPK inhibitor,Tb PYK inh
O=C1c2ccccc2-c2nc3ccccc3cc21,i,i,i,?,i
O=C(CCC1N=C2c3ccccc3N=C(SCc3ccc(F)cc3)N2C1=O)NCc1ccc(F)cc1 (stereo unspecified),nt,nt,nt,nt,i
CC1CCCCN1CC(=O)Nc1ccc(N2CCCCCC2)cc1 (stereo unspecified),i,i,28.2µM,i,i
O=C(/C=C/Nc1ccc(F)cc1F)c1cccs1,i,i,i,8.91µM,?
CCC(CC)C(=O)NCc1ccc2c(c1)cc(C)n2C,?,i,i,i,i
O=C1c2ccccc2-c2nnc(-c3ccc(O)cc3)cc21,i,i,i,8.91µM,i
c1ccc(-c2cnc(-c3ccccn3)nn2)cc1,nt,?,?,nt,i
O=C1[C@@H]2C[C@@H]3C[C@H]1C[C@@](O)(C3)C2,nt,nt,nt,nt,i
C=CCn1c(SCC(=O)NC(=O)NCCC)nnc1C1CCCCC1,i,i,i,i,i
CN(C)c1ccc(-c2ccnc3c2CC(C)(C(=O)Nc2cccc(N(C)C)c2)O3)cc1 (stereo unspecified),nt,i,17.8µM,nt,i
COc1ccc(N2CCN(Cc3csc(C)c3-c3ccc(C)cc3)CC2)cc1,i,i,10µM,i,i
Cc1ccc(OCC(=O)Nc2c(C(=O)c3ccc(Cl)cc3)oc3ccccc23)cc1C,nt,nt,nt,nt,i
COc1c(Cl)cccc1-c1cn2ccccc2n1,i,?,i,7.08µM,i
CC(/C=N/N1CCN(Cc2ccccc2)CC1)=C\c1ccccc1,nt,i,13µM,i,i
Cc1ccc(O)c2ncccc12,nt,nt,nt,nt,i
CCOc1cc(CNc2ccc(N3CCOCC3)cc2)cc(Br)c1OCC,i,i,14.1µM,i,i
COc1ccc(CNC(=O)c2ccc3c(c2)N(C)CCS3)cc1,i,i,i,i,i
CCOC(=O)c1c(C)oc2nc(C)nc(N3CCN(c4cccc(C)c4C)CC3)c12,nt,nt,nt,nt,i
Cc1cc2cc(CCNC(=O)c3ccc(C)c([N+](=O)[O-])c3)c(=O)[nH]c2cc1C,i,i,i,i,i
CC(=O)NC1C(=O)N(CCN2CCOCC2)c2ccc(Cl)cc21 (stereo unspecified),i,i,?,i,?
COCCNC(=O)c1ccc(-n2c(-c3ccccc3)cc3c2CCCCC3)cc1,nt,nt,nt,nt,i
Cn1c(=O)c(C(=O)NNC(=O)c2cccc(Cl)c2)c(O)c2ccccc21,i,13µM,i,i,i
O=C1c2ccccc2C(=O)c2c1ccc(O)c2O,nt,?,i,nt,i
COCc1ccc(O)c2ncccc12,i,?,25.1µM,i,?
Cc1ccc(S(=O)(=O)Nc2ccc(-c3nc4ccc(C)cc4s3)cc2)cc1,i,i,i,i,i
SMILES,NS1 inh,RE007 growth inh,AMA1 RON2 block,LmPK inhibitor,Tb PYK inh
CCOc1ccc(/C=N/NC(=O)Cc2csc(Nc3cccc(C(F)(F)F)c3)n2)c(OCC)c1,i,i,i,i,i
CCCCCCCCCCCCCCCCn1cc[n+](CC(C)=O)c1,nt,31.6µM,i,i,i
Fc1ccc(-n2c(Cc3cccs3)n[nH]c2=S)cc1Cl,nt,i,i,i,?
COC(=O)N1C2CC3(C)C=C(C)OC1(C)C3c1ccccc12 (stereo unspecified),nt,nt,nt,i[11.5 µM],nt
C/C(=N\NC(=O)c1ccc(O)cc1)c1ccc2c(c1)OCCO2,nt,i,i,nt,i
COc1ccc(/C=N/Nc2nc3ccccc3[nH]2)cc1OC,i,i,i[11.6 µM],i,i
O/N=C/c1cc(Br)ccc1OCc1ccccc1F,nt,39.8µM,i,nt,i
Cn1cccc1/C=C1\CCc2ccccc2C1=O,nt,35.5µM,14.1µM,?,?
CCc1cccc(C)c1Nc1c(-c2ccc(SC)cc2)nc2sccn12,nt,nt,nt,nt,i
CCOC(=O)C(=O)Nc1cc(C)on1,i,i,i,15.8µM,i
N=C(N)c1ccc(/C=C\c2ccc(C(=N)N)cc2)cc1,i,nt,nt,nt,nt

# High-throughput results (PubChem BioAssay)
